# Screening results as filed in PubChem BioAssay.
# This is a sample that favours compounds with a hit; in the whole collection about 2% have one here.
# TR SRC2 fluor cs: Texas Red fluorescence interference in TRb-SRC2 counter-screen | AID 1479 | TRb/SRC2 Texas Red total fluorescence interference | 280,000 tested, 0.29% active | Potency, µM (doses to about 106 µM), for the others: at the highest dose fluorescence change, negative = quenching; active = well fitted curve in either direction with a large enough effect; inconclusive = small, poorly fitted or top-dose-only effect; also: potency is read from the fitted curve at half-maximal effect; % is scaled to controls: 0 for no effect and ±100 for the full control effect
#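 Human TRb ligand-binding domain at 0.6 uM with 20 nM Texas Red SRC2 peptide in Tris buffer containing 1 uM T3 and 5% DMSO, incubated with compound 5 h at ambient temperature. Total fluorescence (555/632 nm) calculated as parallel + 2 × perpendicular.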
# HTT cytoprotect: protects HTT-Q103 PC12 cells, measured by ATP | AID 1471 | 230,000 tested, 0.14% active | PC12 HTT-Q103 induced, cytoprotection, ATP luminescence, 40 h | Potency, µM (doses to about 56.4 µM), for inactives: cytoprotection (ATP increase), most hits filed as activators; also: potency is read from the fitted curve at half-maximal effect; % of control where 0% means no effect; nearly all actives have a fitted effect of over 45% in size
#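 Huntington model: PC12 line, ecdysone-inducible HTTQ103 exon1–GFP, tebufenozide 100 nM. Test articles in a dose series. Endpoint luminescence from cellular ATP.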
# FBPA coupling cs: counter-screen for Giardia aldolase inhibitors: coupling enzyme system; coupling enzyme system counterscreen, AmpLite Red fluorescence; activity change, negative = inhibition, % at 58.2 µM, hits read low; 290,000 tested, 0.67% active; in the data active = activity change below about -30%; also: % is scaled to controls: 0 for no effect and ±100 for the full control effect
#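 Counterscreen lacking aldolase: glyceraldehyde-3-phosphate coupling-enzyme reagent preincubated 10 min at RT with compound (at 57.5 uM final), then substrate/coupling system with AmpLite Red added; fluorescence read at 525/598 nm after 20 min RT.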
# JMJD2E inh: JMJD2E (human) inhibition. B2RXH2. JMJD2E catalytic domain, FDH-coupled NADH fluorescence (FDH is formaldehyde dehydrogenase). Potency, µM (doses to about 57.1 µM), inactives show at the highest dose activity change, negative = inhibition, actives largely listed as inhibitors. 230,000 tested, 1.6% active. AID 2147; active = well fitted inhibition curve with a large enough effect, not every such curve was filed as active; inconclusive = small, poorly fitted or top-dose-only effect, or another doubt; inactive = no such curve, though single readings can be large or run the other way;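 also: potency is read from the fitted curve at half-maximal effect; 0% = wells with enzyme and -100% = buffer wells without enzyme; nearly all actives have a fitted effect of over 50% in size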
# HttQ103 aggreg: reduces HttQ103-GFP aggregates in PC12 cells | Potency, µM (doses to about 46.1 µM), inactives show top-dose activity change, negative = inhibition, hits mostly inhibitors | 220,000 tested, 1.1% active | PC12 HttQ103-GFP aggregates, Acumen cytometry, 40 h | AID 1688; also: potency is read from the fitted curve at half-maximal effect; % is scaled to controls: 0 for no effect and ±100 for the full control effect; nearly all actives have a fitted effect of over 60% in size
#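 Read-out: GFP aggregate count by laser scanning cytometer (488 nm excitation, 500-530 nm emission, 1–25 µm objects >6 SD above background). Cells: PC12, inducible HTTex1-Q103-GFP, 100 nM tebufenozide; compounds titrated.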
# TRb SRC2 PPI: inhibitors of human thyroid hormone receptor beta-SRC2 interaction; P10828; TRbeta-SRC2 peptide binding, fluorescence polarization; receptor liganded with 1 µM T3; Potency, µM (highest dose often 106 µM), without a hit: top-dose activity change, negative = inhibition, hits mostly inhibitors; 280,000 tested, 0.065% active; AID 1469;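 also: potency is read from the fitted curve at half-maximal effect; plate controls were bound peptide for no effect and peptide without receptor for full effect; nearly all actives have a fitted effect of over 50% in size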
# Target sequence (P10828 whole entry, looked up): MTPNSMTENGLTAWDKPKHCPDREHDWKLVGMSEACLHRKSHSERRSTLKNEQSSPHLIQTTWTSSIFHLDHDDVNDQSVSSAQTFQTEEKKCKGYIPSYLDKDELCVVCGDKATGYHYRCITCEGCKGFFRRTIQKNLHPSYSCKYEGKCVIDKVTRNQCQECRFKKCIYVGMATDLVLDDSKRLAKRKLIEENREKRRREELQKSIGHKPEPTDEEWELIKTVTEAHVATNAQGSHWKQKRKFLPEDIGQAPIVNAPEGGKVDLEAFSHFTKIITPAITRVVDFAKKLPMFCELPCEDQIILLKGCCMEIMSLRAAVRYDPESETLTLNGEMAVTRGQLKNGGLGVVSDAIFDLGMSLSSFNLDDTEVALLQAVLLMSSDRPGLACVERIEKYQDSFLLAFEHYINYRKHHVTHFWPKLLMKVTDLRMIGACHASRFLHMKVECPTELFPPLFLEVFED
#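 Decrease in fluorescence polarization of 20 nM Texas Red SRC2 coactivator peptide flagged inhibition of its binding to 0.6 uM TRb LBD; 1 uM T3 included, incubation 5 hr, ex 555/em 632 nm.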
# Active calls of the source: *; ? = inconclusive; . = not tested or not shown; ! = a repeat was not active; [ ] = another dose, or the depositor's remark. Unless noted, calls follow the shape of the dose curve; as a rule, active = well fitted curve in the direction sought with a large enough effect; inconclusive = small, poorly fitted or top-dose-only effect, or another doubt; inactive = no such curve, though single readings can be large; an effect the other way counts as inactive or inconclusive.
SMILES,TR SRC2 fluor cs,HTT cytoprotect,FBPA coupling cs,JMJD2E inh,HttQ103 aggreg,TRb SRC2 PPI
OCCCNc1cc(-c2ccnc(Nc3cccc(Cl)c3)n2)ccn1,-2%,-5%[10 µM],-2,-26%,0.71µM*,13%
COc1ccc(CCNc2cc(N3CCN(C(=O)c4ccccc4F)CC3)ccc2[N+](=O)[O-])cc1OC,2%,-43%,4,10%,4µM*,-20%
Cc1ccc2nsnc2c1S(=O)(=O)Nc1cccc2nsnc12,-1%,-8%[10 µM],-34*,-23%,2%,-23%
CCCCCCCCCCCCCC[N+](C)(C)Cc1ccccc1,.,-99%,.,.,25µM*,.
Cc1ccc2c(=O)cc(C(=O)Nc3ccc(S(=O)(=O)Nc4onc(C)c4C)cc3)oc2c1C,-2%,.,.,.,.,0%
CCOC(=O)C(NC(C)=O)(NS(=O)(=O)c1ccccc1)C(F)(F)F (centres undefined),0%,-17%,2,7%,3.2µM*,2%
Cc1ccc(C(=O)CSc2nnc3ccc4ccccc4n23)cc1,3%,.,.,.,.,-2%
CC(C)(C)C1CCc2[nH]nc(C(=O)O)c2C1 (centres undefined),-2%,3.5µM*,0,4%,-8%,-7%
Cc1ccc(CCNC(=O)CCCn2c(=O)c3ccccc3n(Cc3ccccc3C)c2=O)cc1,3%,.,.,.,.,4%
O=C1CCCCC1c1cccc2ccccc12 (centres undefined),.,.,-1,2%,.,.
Cc1ccc(S(=O)(=O)/N=C2\C=C(Nc3cccc(C(=O)O)c3)C(=O)c3ccccc32)c(C)c1,.,.,-43*,.,.,.
CCOC(=O)c1ccccc1NC(=O)N1CCC(N2CCN(Cc3ccccc3)C(=O)C2=O)CC1,-3%,.,.,.,.,2%
Cc1nc2cnc(N3CCN(C)CC3)nc2n(-c2ccccc2)c1=O,.,-314%,7,.,.,.
COC(=O)c1c(C)[nH]c(C)c1-c1ccccc1Cl,1%,-15%,-14,3%,8.9µM*,-3%
CCc1ccc(NC(=O)CC2C(=O)N(c3ccccc3)C(=O)N2C(C)C)cc1 (centres undefined),0%,.,.,.,.,0%
CN(C)Cc1cc(C(C)(C)c2cc(CN(C)C)c(O)c(CN(C)C)c2)cc(CN(C)C)c1O,-2%,.,-1,7%,40µM*,-21%
CCCCCCCCCn1c2c(c(=N)c3c1CCC3)CCC2,2%,-52%[10 µM],0,-2%,1.3µM*,-1%
Cc1nn(-c2ccccc2)c2c1C1(C(=O)N3c4c(cccc41)C(C)CC3(C)C)C(C#N)=C(N)O2 (centres undefined),-3%,26%,-59*,?,?,15%
O=[N+]([O-])c1ccc2c(c1)S(=O)(=O)C=C2,-5%,.,-2,.,.,-23%
CCOc1ccc(C(=O)NCCc2ccc3c(c2)OCCO3)cc1,-1%,.,1,-16%,5µM*,11%
COC(=O)c1ccc(NS(=O)(=O)c2ccc3[nH]c4c(c3c2)CCCC4)cc1,28µM*[quencher],.,.,.,.,-5%
COc1ccc(N2C(=O)CC(Sc3nnc(-c4ccccc4)o3)C2=O)cc1 (centres undefined),-4%,-150%,2,1%,25µM*,-1%
Cc1ccc(NS(=O)(=O)c2ccc(C(=O)N3CCN(c4ncccn4)CC3)cc2)cc1,-2%,-92%,8,?,2.5µM*,-14%
N[C@H](C(=O)O)[C@@H]1[C@@H](C(=O)O)C1(F)F,4%,?,3,16µM*,.,2%
CCOc1ccc(CNC(=O)c2ccc3c(c2)sc2nc(-c4ccccc4)cn23)cc1,-2%,.,.,.,.,-6%
SMILES,TR SRC2 fluor cs,HTT cytoprotect,FBPA coupling cs,JMJD2E inh,HttQ103 aggreg,TRb SRC2 PPI
COc1ccc(-c2nc(C#N)c(NCCCN3CCOCC3)o2)cc1,-3%,-13%,-5,5µM*,4%,-2%
O=C1C(Nc2ccccc2)=CC(=O)c2ncccc21,-9%,-187%,-24,.,.,4%
Cc1ccccc1/C=C/C1=NCCN1,-6%,.,.,18µM*,.,1%
Cc1oc2ccc(O)c(CN3CCN(C)CC3)c2c1C(=O)Nc1cccc(C(F)(F)F)c1,?,.,.,.,.,-10%
CCCCCCOc1ccc(N2C(=O)CC(S/C(N)=N/N=C(\C)c3cccs3)C2=O)cc1 (centres undefined),3%,0.79µM*,-2,-2%,-1%,2%
CCOC(=O)c1c(C)[nH]c(C)c1-c1ccccc1OC,-3%,-22%,1,-10%,9%,-1%
CCc1ccc(C2CC(=O)N3CN(c4ccccc4)CSC3=C2C#N)cc1 (centres undefined),0%,-19%,-19,?,-1%,2%
CCn1c(O)c(/C=N/N=C2CCCCC2)c2cc(C3=NNC(=O)CC3)ccc21,-7%,-5%[10 µM],-35*,?,3%[9.22 µM],1%
CCN(CC)Cc1ccc(Nc2ccnc3cc(Cl)ccc23)cc1O,-3%,14µM*,-1,-6%,.,1%
O=C(OCC(F)(F)F)[C@H](O)[C@@H](O)C(=O)OCC(F)(F)F,-1%,.,3,5%,.,9%
O=C(Nc1cccc(C(F)(F)F)c1)Nc1cc(Cl)ccc1C(=O)O,1%,.,0,.,.,7%
CCCCC/C=C\C\C=C/C=C/C=C/[C@@H](SCC(N)C(=O)NCC(=O)O)[C@@H](O)CCCC(=O)O (some centres undefined),1%,-13%,-6,12%,.,-5%
CC(C)[C@H]1C(=O)C(C(N)=O)=C(O)[C@]2(O)C(=O)C3=C(O)c4c(O)ccc(N(C)C)c4C[C@H]3C[C@@H]12,.,-3%[1.9 µM],.,.,.,.
COc1ccc(CNC(=O)c2cc3c(=O)n4cccc(C)c4nc3s2)cc1,9%,.,.,.,.,3%
CCOc1ccc(N=C/C=C/c2ccccc2)c(O)c1,-1%,16%[10 µM],-32*,10µM*,-3%[9.22 µM],-9%
O=C(O)Cn1c(C(=O)Nc2nc(-c3ccccc3Cl)cs2)cc2ccccc21,-2%,-13%,-3,.,-5%,6%
Nc1ccc(C(=O)N(CCO)CCO)cc1,-2%,11%[10 µM],0,-1%,6%[9.22 µM],3%
Cc1[nH]c2ccccc2c1C(C#N)(C#N)C1C(=O)c2ccccc2C1=O,-4%,0%[10 µM],-36*,?,-20%[9.22 µM],-1%
NC(N)=NCCC[C@H](NC(=O)[C@@H](N)Cc1ccc(O)cc1)C(=O)O,-1%,-14%,.,.,.,6%
OC[C@H]1O[C@@H](n2cnc3cncnc32)[C@H](O)[C@@H]1O,3%,.,0,0%,.,-1%
COc1ccc2nc(N3CCC(O)CC3)c(C#N)cc2c1,-6%,-38%,-34*,?,15%,-11%
